Laboratory results from PubChem BioAssay (EPA / NIEHS).
Calls of active or inactive are those of the source. Rule for the calls: active = hit-call score of the fitted dose curve at least 0.9, where 1 is the maximum; inactive = score below 0.9.

Assay: ATG_FoxO_CIS: Attagene CIS-FACTORIAL HepG2 Assay for human Forkhead box O (FoxO) (AID 2282943)
Conditions: HepG2 Attagene cis-reporter, FoxO element, mRNA; actives raise or lower the signal
Procedure: ATG_CIS is a cell-based, multiplexed-readout assay that uses HepG2, a human liver cell line, with measurements taken at 24 hours after chemical dosing in a 24-well plate.ATG_FoxO_CIS is one of 52 assay component(s) measured or calculated from the ATG_CIS assay. It is designed to make measurements of mRNA induction, a form of inducible reporter, as detected with fluorescence intensity signals by Reverse transcription polymerase chain reaction (RT-PCR) and Capillary electrophoresis technology.Data from the assay component ATG_FoxO_CIS was analyzed into 1 assay endpoint. This assay endpoint, ATG_FoxO_CIS, was analyzed with bidirectional fitting relative to DMSO as the negative control and baseline of activity. Using a type of inducible reporter, measures of mRNA for gain or loss-of-signal activity can be used to understand the reporter gene at the transcription factor-level as they relate to the gene FOXO1 and FOXO3. Furthermore, this assay endpoint can be referred to as a primary readout, because this assay has produced multiple assay endpoints where this one serves a reporter gene function. To generalize the intended target to other relatable targets, this assay endpoint is annotated to the dna binding intended target family, where the subfamily is forkhead box protein.
Human liver HepG2 cells are transiently transfected with multiple reporter transcription units (MRTUs) in 6-well plates using FuGene 6 reagent (Roche; 3 ml FuGene/1 mg DNA). The MRTU constructs are regulated by a cis-regulating element (promoter). […] A major difference between the CIS and TRANS system is that in CIS activities of endogenous TFs are measured, whereas the TRANS assay evaluates changes in activities of exogenous, chimeric NR-Gal4 proteins. […] At the end of 24 hour incubation, total RNA was isolated using TriZol reagent (Invitrogen). The isolated RNA is then reverse-transcribed using oligo(dT) primer and Mo-MLV reverse transcriptase (Invitrogen) with DNAse I (Ambion) treatment for 30 min. The one-tenth of the produced cDNA was amplified by PCR using Taq DNA polymerase (Invitrogen) and two reporter sequence-specific primers. The PCR products were fluorescently labeled by primer extension with 6-arboxyfluorescein (6-FAM) 5'-labeled reporter sequence-specific primer (2 min at 95 C, 20 s at 68 C and 10 min at 72 C) and these products were digested with 5U of HpaI (New England Biolabs) for 2h at 37 C. The fragments were purified using Qiaquick PCR columns (Qiagen), analyzed on an ABI 3130xL genetic analyzer (Applied Biosystems) with peak positions identified by using a set of X-rhodamine (ROX)-labeled MapMarker1000 molecular weight standards (BioVentures). The raw capillary electrophoresis data was processed using Attagraph software (Attagene).

Row | SMILES | outcome | AC50
1 | Oc1ccc2c(c1)CCC2 | inactive | –
2 | CCCCCCCCCCCCCC[P+](CCCC)(CCCC)CCCC | inactive | –
3 | NS(=O)(=O)C(F)(F)C(F)(F)C(F)(F)C(F)(F)C(F)(F)C(F)(F)F | inactive | –
4 | CC(C)CCCC(C)CCO (stereo not given) | inactive | –
5 | CCCC(=O)OCC(COC(=O)CCC)OC(=O)CCC | inactive | –
6 | CCCCCCCCn1sc(Cl)c(Cl)c1=O | inactive | –
7 | Brc1ccccn1 | inactive | –
8 | CCOC(C=C(C)CCC=C(C)C)OCC | inactive | –
9 | NCC(F)(F)C(F)(F)C(F)(F)C(F)(F)C(F)(F)C(F)(F)F | inactive | –
10 | OCCCC(F)(F)C(F)(F)C(F)(F)C(F)(F)C(F)(F)C(F)(F)C(F)(F)C(F)(F)F | inactive | –
11 | O=C(c1ccccc1)c1ccc(Cl)cc1 | inactive | –
12 | N#CCCOCCC#N | inactive | –
13 | Cc1ccc(S(=O)(=O)C(I)I)cc1 | – | 5.14 µM (active)
14 | CCC(=O)OC(C)c1ccccc1 (stereo not given) | inactive | –
15 | c1ccc(C[P+](c2ccccc2)(c2ccccc2)c2ccccc2)cc1 | inactive | –
16 | CC(C)(C)C(=O)C1C(=O)c2ccccc2C1=O | inactive | –
17 | Cc1cc(=O)[nH]c(C(C)C)n1 | inactive | –
18 | O=C1C=CC(=O)N1c1ccccc1 | inactive | –
19 | COc1ccccc1C=O | inactive | –
20 | CCN(CC)c1ccc(N=Nc2ccccc2)cc1 | inactive | –

Row | SMILES | outcome | AC50
21 | Cc1cccc(C)n1 | inactive | –
22 | CC(O)C#CC(C)O (stereo not given) | – | 63 µM (active)
23 | C=CC(=O)OCC(F)(F)C(F)(F)C(F)(F)COC(=O)C=C | inactive | –
24 | CCc1ccc(C)nc1 | inactive | –
25 | Nc1cc([N+](=O)[O-])cc(Cl)c1O | inactive | –
26 | OCCCCl | inactive | –
27 | FC(F)(F)C(F)(F)C(F)(F)C(F)(F)C(F)(F)C(F)(F)C(F)(F)CCI | inactive | –
28 | CCCCOC(=O)C(C)O (stereo not given) | inactive | –
29 | Cc1ccc([N+](=O)[O-])c(C)c1 | inactive | –
30 | Cc1ccc(O)cn1 | inactive | –
31 | O=C(O)CCC(F)(F)C(F)(F)C(F)(F)F | inactive | –
32 | O=C(O)C(F)(F)C(F)(F)C(F)(F)C(F)(F)C(F)(F)C(F)(F)C(F)F | inactive | –
33 | O=C(c1ccccc1)c1ccc(O)cc1O | inactive | –
34 | CC(C)Nc1ccc(NC(C)C)c2c1C(=O)c1ccccc1C2=O | inactive | –
35 | Cc1cc(C)c(O)c(C(C)(C)C)c1 | inactive | –
36 | Cc1ccc2c(c1)OCC(=O)CO2 | inactive | –
37 | FC(F)(F)C(F)(F)C(F)(F)CC1CO1 (stereo not given) | inactive | –
38 | NC(=O)C(F)(F)C(F)(F)C(F)(F)C(F)(F)C(F)(F)C(F)(F)C(F)(F)F | inactive | –
39 | CCOCN(C(=O)CS(=O)(=O)O)c1c(C)cccc1CC | inactive | –
40 | Nc1cccnc1N | inactive | –
